ATXN viability: viability counter-screen for ATXN expression inhibitors; S2 cells (HEK-293 line with an ATXN2-luciferase reporter) viability, CellTiter-Fluor protease fluorescence, 24 h; AID 651635; 400,000 compounds, 0.49% hits; Potency, µM (titrated, usually from 56.7 µM), most hits filed as cytotoxic; note: nearly all actives have a fitted effect of over 40% in size
TGFb inhibitor: TGF-b pathway inhibition; 410,000 compounds, 1.2% hits; HepG2 CAGA-GFP TGF-b/SMAD3 reporter, GFP fluorescence, 18 h; TGF-beta stimulated, 500 pg/mL final; Potency, µM (series often up to 46.1 µM), actives largely listed as inhibitors; note: nearly all actives have a fitted effect of over 65% in size
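Cell-based qHTS in HEPG2 carrying a CAGA-GFP Smad reporter; compounds added before 500 pg/mL final TGF-beta, 18 h incubation at 37 degrees C, GFP fluorescence quantified per cell by imaging cytometry.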
ATXN2 expr inh: reduces ATXN2 reporter expression in HEK-293 cells; 360,000 compounds, 0.72% hits; Potency, µM (series often up to 57 µM), usual class: inhibitors; HEK-293 ATXN2-luciferase reporter, luminescence, 24 h; note: nearly all actives have a fitted effect of over 55% in size
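qHTS (up to 57 uM final) was run with 24 h compound exposure of reporter cells at 37 °C. Each well was multiplexed: SteadyGlo luminescence measured ATXN2-luciferase expression after a fluorogenic Gly-Phe-AFC viability readout (25 uM final).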
DT40 TDP1 no CPT: qHTS for Inhibitors of human tyrosyl-DNA phosphodiesterase 1 (TDP1): qHTS in cells in absence of CPT; 420,000 compounds, 15% hits; DT40 Tdp1-/- hTDP1 cells, no CPT, ATP luminescence, 48 h; AID 686978, 2013; Potency, µM (titrated, usually from 46.2 µM), most hits filed as inhibitors; note: nearly all actives have a fitted effect of over 55% in size
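A cellular qHTS used chicken DT40 cells lacking endogenous Tdp1 but carrying stably transfected human TDP1. Compounds were applied without camptothecin, and cell growth kinetics were judged by ATP-dependent luminescence after ≥48 hr.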
HepG2 viability: kills HepG2 cells in TGF-b inhibitor counter-screen | HepG2 CAGA-GFP viability, ATP luminescence, 18 h | Potency, µM (series often up to 46.1 µM), actives largely listed as cytotoxic | 410,000 compounds, 0.76% hits | AID 588856
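HepG2 CAGA-GFP cells (1000/well, DMEM with 1% FBS) received compound, then TGF-beta at 500 pg/mL final, and were incubated 18 hours at 37 degrees C. Viability was read by CellTiter-Glo luminescence. Media-only wells were set as complete cell-killing and DMSO as no toxicity.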
DT40 TDP1 CPT: growth inhibition of DT40 Tdp1-/-;hTDP1 cells with camptothecin (screen for TDP1 inhibitors) | Potency, µM (doses to about 46.2 µM), hits mostly inhibitors | 420,000 compounds, 12% hits | chicken DT40 Tdp1-/-;hTDP1 cells + 20 nM CPT, ATP luminescence, 48 h | AID 686979; note: nearly all actives have a fitted effect of over 55% in size
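Cell growth measured by CellTiter-Glo luminescence after a minimum 48 h, 37 C compound exposure with 20 nM CPT in Tdp1-knockout DT40 cells stably expressing hTDP1, seeded 400/well; qHTS titration format.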
Each line names hits and unclear results; the compound was inactive in the other large screens. An excerpt weighted towards active compounds, which were near 17% of everything screened. Calls come from the whole dose curve; as a rule, active = well fitted curve in the direction sought with a large enough effect; inconclusive = small, poorly fitted or top-dose-only effect, or another doubt; inactive = no such curve, though single readings can be large; an effect the other way counts as inactive or inconclusive.

CC1C(=O)N2CCCc3cc(NC(=O)C4CCCCC4)cc1c32 (stereo not given)	none
CCCN(CCC)CCNC(=O)c1cc(Sc2ccc(Cl)cc2)nc2ccccc12	DT40 TDP1 no CPT 18µM, DT40 TDP1 CPT 16µM (no result: ATXN viability, ATXN2 expr inh)
CC(=O)C1=CCC(c2ccc(C)o2)N(S(=O)(=O)c2ccc(C)cc2)C1 (stereo not given)	ATXN viability inconclusive, DT40 TDP1 no CPT 18µM, DT40 TDP1 CPT 16µM
O=C(c1cccc(S(=O)(=O)N2CCOCC2)c1)N1CCCc2ccccc21	ATXN viability inconclusive
Cc1ccn2c(NCc3ccccc3)c(-c3cccs3)nc2c1	DT40 TDP1 no CPT 23µM, DT40 TDP1 CPT 16µM (no result: ATXN viability)
CCn1c(SCC(=O)N(C)CC(=O)Nc2cccc(OC)c2)nnc1-c1ccco1	none
CCCCC[n+]1cccc2c3ccccc3ccc21	TGFb inhibitor inconclusive, ATXN2 expr inh inconclusive, DT40 TDP1 no CPT 0.0073µM, DT40 TDP1 CPT 0.52µM
CCc1noc(-c2ccc(NC(C)c3ccccc3)c([N+](=O)[O-])c2)n1 (stereo not given)	DT40 TDP1 no CPT inconclusive, DT40 TDP1 CPT 18µM
CN(C)CC(=O)Nc1nc(-c2ccccc2)cs1	DT40 TDP1 no CPT inconclusive
CCn1c(CC2C(=O)N(C)c3ccc(Br)cc32)nc2ccccc2c1=O (stereo not given)	TGFb inhibitor inconclusive, DT40 TDP1 no CPT 1.46µM, DT40 TDP1 CPT 5.17µM (no result: ATXN viability, ATXN2 expr inh)
CCCCCCOC(=O)c1ccccc1NC(=O)/C=C/C(=O)O	ATXN viability inconclusive, DT40 TDP1 no CPT inconclusive, DT40 TDP1 CPT 16µM
CC1CN(C(=O)Nc2ccc(C(=O)NCCc3ccc(Cl)cc3)cc2)c2ccccc2S1 (stereo not given)	ATXN viability inconclusive, DT40 TDP1 no CPT inconclusive
CCOCCc1nn2c(=O)cc(COC(=O)c3ccccc3NC(=O)c3ccccc3F)nc2s1	none
CCCOc1cc(NCc2ccccc2)c2ncn(C(C)C)c2c1	ATXN viability inconclusive, DT40 TDP1 no CPT inconclusive, DT40 TDP1 CPT inconclusive
COc1cc(CN(CCc2c(C)[nH]c3ccc(C)cc23)C(=S)NC(C)(C)C)cc(OC)c1OC	ATXN viability inconclusive, DT40 TDP1 no CPT 16.4µM, DT40 TDP1 CPT 20.6µM
COc1ccc(NC(=O)c2cccc(N3CCCS3(=O)=O)c2)c(OC)c1	none
COc1ccccc1OCC(=O)Nc1ccc(O)cc1C(=O)O	none
CN(Cc1ccccc1)C(=O)c1[nH]cnc1C(=O)Nc1ccccc1F	none
O=C(NC1CCN(C(=S)NCCc2ccccc2)CC1)C1CC1	none (no result: ATXN2 expr inh)
COC(=O)C(C)Oc1cc(OC(C)C(=O)OC)c2c(C)c(Cl)c(=O)oc2c1 (stereo not given)	ATXN viability inconclusive
O=C(COC(=O)C1Cc2ccccc2CN1C(=O)c1ccccc1Cl)Nc1ccc(N2CCOCC2)cc1 (stereo not given)	TGFb inhibitor inconclusive, DT40 TDP1 CPT inconclusive
CN(CCc1ccccc1)C(=O)c1cccc(NC(=O)Cc2cccc(NC(=O)C3CCN(C(=O)c4ccccc4)CC3)c2)c1	TGFb inhibitor inconclusive, DT40 TDP1 no CPT inconclusive, DT40 TDP1 CPT inconclusive
COc1ccc(CCC(=O)Nc2nnc(C(F)(F)F)s2)cc1	none
CC(C)Oc1ccc(CNS(=O)(=O)c2csc(C(N)=O)c2)cc1	ATXN viability inconclusive, TGFb inhibitor inconclusive, DT40 TDP1 no CPT 21µM, DT40 TDP1 CPT 16µM
CC1CCN(c2ccccc2NC(=S)NC(=O)c2cccs2)CC1	TGFb inhibitor inconclusive, DT40 TDP1 no CPT inconclusive, DT40 TDP1 CPT inconclusive
CCC(CC)C(=O)N(C)c1c(C)nc2c(OCc3ccc(C#N)cc3)cccn12	DT40 TDP1 no CPT 18µM, DT40 TDP1 CPT inconclusive
CCC(CO)Oc1cc(NCc2ccc(Cl)cc2Cl)c2ncn(C(C)C)c2c1 (stereo not given)	ATXN viability inconclusive, TGFb inhibitor 20µM, DT40 TDP1 no CPT inconclusive, DT40 TDP1 CPT inconclusive
CCCCCCC(O)(c1ccc(OC)cc1)C(CN1CCOCC1)c1ccccc1 (stereo not given)	TGFb inhibitor inconclusive, DT40 TDP1 no CPT inconclusive, DT40 TDP1 CPT inconclusive
CCn1c(C(=O)N2CCC(C(=O)N3CCN(c4cc(C)ccc4C)CC3)CC2)cc2sccc21	TGFb inhibitor inconclusive, DT40 TDP1 no CPT 16.4µM, DT40 TDP1 CPT 23.1µM (no result: ATXN viability, ATXN2 expr inh)
COc1ccccc1C(=O)Nc1cccc(N2CCC(NCc3cnn(-c4ccccc4)n3)CC2)c1	DT40 TDP1 no CPT inconclusive (no result: ATXN viability, TGFb inhibitor, ATXN2 expr inh, HepG2 viability)
CC(C)Oc1ccc(CNC(=O)c2sc3ncccc3c2-n2cccc2)cc1	ATXN viability inconclusive, DT40 TDP1 no CPT 18µM, DT40 TDP1 CPT 21µM
O=C(Cn1c(=O)c2cccn2c2ccccc21)NCc1ccccc1F	DT40 TDP1 no CPT inconclusive
CC(C)C(NC(=O)c1ccc(C(C)(C)C)cc1)C(=O)NCC(c1ccccc1)N(C)C (stereo not given)	TGFb inhibitor inconclusive, DT40 TDP1 no CPT 21µM, DT40 TDP1 CPT inconclusive (no result: ATXN2 expr inh)
CC(=O)c1cccc(N(CC(=O)NC2CCCCC2)C(=O)c2csnn2)c1	none
CCCC(=O)NC(NC(=S)Nc1c(C)n(C)n(-c2ccccc2)c1=O)C(Cl)(Cl)Cl (stereo not given)	DT40 TDP1 no CPT 29.1µM, DT40 TDP1 CPT inconclusive
CCn1cc(C(=O)NCC(=O)NCCCN2CCOCC2)c(=O)c2cc3c(cc21)OCO3	none
CCCCn1c(SCc2nnc(-c3ccccc3)o2)nc2c1c(=O)n(C)c(=O)n2C	DT40 TDP1 no CPT 10.3µM, DT40 TDP1 CPT 14.6µM
CCc1nc2c(OCc3ccc(F)cc3)cccn2c1N(C)C(=O)c1ccc(C)cc1	DT40 TDP1 no CPT inconclusive, DT40 TDP1 CPT 15µM
CC1(C)CC(=O)C2=C(C1)OC(N)=C(C#N)C21C(=O)N(CN2CCOCC2)c2ccccc21 (stereo not given)	none
CCOc1cc(N2CCOCC2)c(OCC)cc1NC(=O)c1nc2nc(C)cc(C)n2n1	TGFb inhibitor inconclusive, DT40 TDP1 no CPT 23µM, DT40 TDP1 CPT inconclusive
CCOc1ccc(N(C)S(=O)(=O)c2ccc3[nH]cc(C(=O)NCC4CCCO4)c(=O)c3c2)cc1 (stereo not given)	DT40 TDP1 no CPT inconclusive, DT40 TDP1 CPT inconclusive
C[C@H]1Oc2ccccc2C(=O)C1C(=O)c1ccccc1 (stereo not given in full)	none
O=[N+]([O-])c1ccc(Oc2ccc(S(=O)(=O)N3CCCCC3)cc2)cc1	DT40 TDP1 no CPT 15µM, DT40 TDP1 CPT 16µM

Source: PubChem BioAssay
